Rows were chosen to be rich in hits. Some 18% of all compounds tested hit in one or more screens of this group.
TDP1 cell CPT: qHTS for Inhibitors of human tyrosyl-DNA phosphodiesterase 1 (TDP1): qHTS in cells in presence of CPT; Potency, µM (highest dose often 46.2 µM), inactives show at the top dose activity change, negative = growth inhibition, hits mostly inhibitors; chicken DT40 Tdp1-/-;hTDP1 cells + 20 nM CPT, ATP luminescence, 48 h; 420,000 compounds, 12% hits; AID 686979, 2013; note: potency is the fitted concentration of half-maximal effect; nearly all actives have a fitted effect of over 55% in size
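Cell growth measured by CellTiter-Glo luminescence after a minimum 48 h, 37 C compound exposure with 20 nM CPT in Tdp1-knockout DT40 cells stably expressing hTDP1, seeded 400/well; qHTS titration format.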
LDHA inh: qHTS assay for inhibitors of human lactate dehydrogenase; L-lactate dehydrogenase A chain (Homo sapiens), P00338; purified LDHA, NADH/diaphorase-resazurin fluorescence; stronger effect = lower value; activity change, % (values are at about 110 or 230 µM); 480,000 compounds, 0.15% hits; AID 1347041, 2019; in the data active = activity change below about -30%; inconclusive = mostly about -25% to -30%;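 note: plate controls were DMSO wells for no effect and wells without enzyme for full effect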
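Human LDH5 at 2 nM final in Tris HCl pH 7.4 with 0.06 mM NADH and 0.2 mM pyruvate, reacted 5 minutes at room temperature. Remaining NADH coupled via diaphorase/resazurin; resorufin fluorescence read at 0 and 20 minutes, normalized to enzyme-free and DMSO wells.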
VP16 counter: VP16 counterscreen qHTS for inhibitors of ROR gamma transcriptional activity. 310,000 compounds, 3.5% hits. AID 2546, 2010. Potency, µM (highest dose often 53.6 µM), without a hit: top-dose activity, negative = inhibition, actives largely listed as inhibitors. Drosophila S2 Gal4-VP16 UAS-luciferase, luminescence, 20 h;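 note: Gal4-VP16 expression switched on by copper sulfate through the metallothionein promoter; potency is the fitted concentration of half-maximal effect; nearly all actives have a fitted effect of over 50% in size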
RORg inh: qHTS for inhibitors of ROR gamma transcriptional activity; 310,000 compounds, 5.4% hits; Potency, µM (series often up to 53.6 µM), without a hit: at the top dose activity change, negative = inhibition, most hits filed as inhibitors; Nuclear receptor ROR-gamma (Mus musculus), P51450; Drosophila S2 Gal4-RORgamma UAS-luciferase reporter, 20 h; note: potency is the fitted concentration of half-maximal effect; nearly all actives have a fitted effect of over 60% in size
Target sequence (P51450 whole entry, looked up, the tested form may be a part): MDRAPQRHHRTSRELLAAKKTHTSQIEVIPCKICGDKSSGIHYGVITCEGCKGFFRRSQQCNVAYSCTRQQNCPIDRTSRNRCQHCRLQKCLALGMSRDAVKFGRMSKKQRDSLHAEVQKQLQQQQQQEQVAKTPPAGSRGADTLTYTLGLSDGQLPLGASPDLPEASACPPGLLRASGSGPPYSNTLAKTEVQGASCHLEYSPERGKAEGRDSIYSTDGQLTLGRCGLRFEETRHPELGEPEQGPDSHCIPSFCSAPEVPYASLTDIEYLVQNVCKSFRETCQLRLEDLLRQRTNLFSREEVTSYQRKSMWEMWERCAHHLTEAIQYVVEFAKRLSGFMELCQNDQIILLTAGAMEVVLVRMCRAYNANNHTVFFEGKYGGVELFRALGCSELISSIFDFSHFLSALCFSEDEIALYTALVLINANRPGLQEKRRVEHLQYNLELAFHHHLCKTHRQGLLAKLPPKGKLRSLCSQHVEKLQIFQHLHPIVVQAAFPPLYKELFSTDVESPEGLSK
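Stable Schneider cell line, Gal4 DNA-binding domain fused to ROR gamma, UAS-luciferase. Cmpd 1 hr RT → CuSO4 700 uM final → 20 hr RT → luciferase reagent 10 min → luminescence.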
IL-1B inflam inh: qHTS for Inhibitors of Inflammasome Signaling: IL-1-beta AlphaLISA Primary Screen. THP-1 LPS/ATP IL-1B secretion, AlphaLISA, 16 h; stronger effect = lower value. activity change, % at 57.5 µM. 360,000 compounds, 4.7% hits; in the data active = activity change below about -50%; inconclusive = mostly about -30% to -49%
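Secreted IL-1B measured by AlphaLISA bead assay after 16 h compound exposure of THP-1 cells; compounds (final up to 57.5 uM) added 1 h before LPS (250 ng/mL) and ATP (1.25 mM) stimulation; lower signal means less secretion.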
TDP1 cell noCPT: qHTS for Inhibitors of human tyrosyl-DNA phosphodiesterase 1 (TDP1): qHTS in cells in absence of CPT; Potency, µM (highest dose often 46.2 µM), for inactives: top-dose activity change, negative = growth inhibition, usual class: inhibitors; AID 686978, 2013; DT40 Tdp1-/- hTDP1 cells, no CPT, ATP luminescence, 48 h; 420,000 compounds, 15% hits; note: potency is the fitted concentration of half-maximal effect; nearly all actives have a fitted effect of over 55% in size
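Camptothecin absent (DMSO only). Human TDP1-complemented DT40 knockout cells, 400 cells/well, 37 °C for minimum 48 hr; ATP measured via CellTiter-Glo, 30 min dark incubation, luminescence.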
* = called active by the depositor; [ ] = remark or other dose. Unless noted, calls come from the whole dose curve; as a rule, active = well fitted curve in the direction sought with a large enough effect; inconclusive = small, poorly fitted or top-dose-only effect, or another doubt; inactive = no such curve, though single readings can be large; an effect the other way counts as inactive or inconclusive. Unless noted, % is set by controls: 0 for no effect and ±100 for the full control effect.

For COc1ccc(NS(=O)(=O)c2cccc(C(=O)NCC(c3ccco3)N3CCCCC3)c2)cc1 (stereo unspecified) the results were TDP1 cell CPT inconclusive, LDHA inh -4, IL-1B inflam inh -11 and TDP1 cell noCPT inconclusive.
For CCOc1ccc(CN2CCCC(CO)(Cc3ccccc3F)C2)cc1 (stereo unspecified) the results were TDP1 cell CPT inconclusive, LDHA inh -2, VP16 counter -10%, RORg inh -17%, IL-1B inflam inh -56* and TDP1 cell noCPT inconclusive.
Screening Fc1cccc(Cc2noc(CN3CCN(C4CCc5ccccc5C4)CC3)n2)c1 (stereo unspecified) returned TDP1 cell CPT inconclusive, LDHA inh 3, VP16 counter -5%, RORg inh 21%, IL-1B inflam inh 23 and TDP1 cell noCPT inconclusive.
`CC1Cn2c(C(=O)NCCc3ccc(Cl)cc3)cc3cccc(c32)S1` (stereo unspecified) gave TDP1 cell CPT 16µM*, LDHA inh 1 and TDP1 cell noCPT inconclusive.
Cc1cc2oc(C(=O)NCC(c3cccs3)N3CCOCC3)cc(=O)c2cc1Cl (stereo unspecified) was read as LDHA inh 1.
Screening CCN(CC)C(=O)C(=O)c1c(-c2ccccc2)n(C)c2ccccc12 returned LDHA inh 13.
For COc1ccc(NC(=O)C(C)C)cc1Cl the results were LDHA inh 7.
Screening CCN1C(C(=O)c2ccccc2)=C(OC(=O)COc2ccccc2)c2ccccc2S1(=O)=O returned TDP1 cell CPT inconclusive, LDHA inh -2 and TDP1 cell noCPT 16µM*.
For O=C(NC(=S)Nc1ccc(S(=O)(=O)N2CCCC2)cc1)c1cccs1 the results were TDP1 cell CPT inconclusive, LDHA inh -9, VP16 counter 13µM*, RORg inh 4.5µM*, IL-1B inflam inh -19 and TDP1 cell noCPT inconclusive.
`Nc1nccnc1C(=O)NCc1ccc(F)cc1` gave LDHA inh 3.
Screening CCOc1cccc2cc(S(=O)(=O)c3ccc(Cl)c(Cl)c3)c(=O)oc12 returned LDHA inh -9.
Screening O=C(NCCNC1CCC(c2ccccc2)CC1)c1cccs1 (stereo unspecified) returned TDP1 cell CPT inconclusive, LDHA inh -17, VP16 counter -2%, RORg inh -10%, IL-1B inflam inh -72* and TDP1 cell noCPT inconclusive.
For CCc1c(C)sc(NC(=O)CCl)c1C#N the results were LDHA inh -18.
`CCN(CC)c1ccc(NS(=O)(=O)c2cc(-c3onc(C)c3C)ccc2OC)c(C)c1` gave TDP1 cell CPT 23µM*, LDHA inh 24 and TDP1 cell noCPT inconclusive.
`Cc1ccc(OCC(=O)Nc2ccccc2C(=O)N2CCCCC2)cc1` gave TDP1 cell CPT -27%, LDHA inh -1, VP16 counter -1%, RORg inh 31%, IL-1B inflam inh 7 and TDP1 cell noCPT -25%.
For CCCCCCCC(=O)N/N=C(\C)c1ccc(O)cc1O the results were TDP1 cell CPT inconclusive, LDHA inh -5, VP16 counter 11µM*, RORg inh 7.1µM*, IL-1B inflam inh 31 and TDP1 cell noCPT inconclusive.
O=C1CS/C(=N\NC(=O)c2ccccc2)N1 was read as TDP1 cell CPT 11%, LDHA inh 6, VP16 counter 16µM*, RORg inh 2.8µM*, IL-1B inflam inh 8 and TDP1 cell noCPT -6%.
For CC1CCN(CC(=O)Nc2sc3c(c2C#N)CCC3)CC1 the results were TDP1 cell CPT -4%, LDHA inh -4, VP16 counter 0%, RORg inh 14%, IL-1B inflam inh -18 and TDP1 cell noCPT -13%.
For Cc1ccnc(NC(=O)C2CCN(S(=O)(=O)c3ccc(Cl)c(C(F)(F)F)c3)CC2)c1 the results were TDP1 cell CPT inconclusive, LDHA inh -13, IL-1B inflam inh -7 and TDP1 cell noCPT inconclusive.
For O=c1oc2ccccc2c(Nc2cccc3cccnc23)c1[N+](=O)[O-] the results were TDP1 cell CPT -4%, LDHA inh 9, VP16 counter -20%[10 µM], RORg inh 11µM*, IL-1B inflam inh 7 and TDP1 cell noCPT -30%.
`O=S(=O)(Nc1ccc(Br)cc1)c1cccc2nonc12` gave TDP1 cell CPT 11%, LDHA inh -8, VP16 counter 1%, RORg inh 20%, IL-1B inflam inh 0 and TDP1 cell noCPT 4%.
Screening CSc1nnc(-c2ccccc2N=Cc2c(C)[nH]n(-c3ccc4ccccc4c3)c2=O)c(=O)[nH]1 returned TDP1 cell CPT 21µM*, LDHA inh 2, VP16 counter -16%, RORg inh 35%, IL-1B inflam inh 49 and TDP1 cell noCPT inconclusive.
For CCOCCCNc1oc(-c2ccc(S(=O)(=O)N3CCCCC3)cc2)nc1C#N the results were LDHA inh 0.
For Cc1nc2ccccc2c(=O)n1-c1ccc(NC(=O)c2cccc([N+](=O)[O-])c2)cc1 the results were TDP1 cell CPT 18µM*, LDHA inh 0 and TDP1 cell noCPT 21µM*.
`CCOc1ccccc1NC(=O)c1cccc(S(=O)(=O)N(Cc2ccccc2)c2ccccc2OC)c1` gave TDP1 cell CPT 21µM*, LDHA inh 3, VP16 counter -12%, RORg inh -7%, IL-1B inflam inh inactive and TDP1 cell noCPT 16µM*.
`CC(C)n1nnnc1SCC(=O)N1N=C(c2cc3ccccc3o2)CC1c1ccco1` (stereo unspecified) gave LDHA inh 4.
`CCc1ccc(/C=N/NC(=O)c2nnn(-c3nonc3N)c2C(C)C)cc1` gave TDP1 cell CPT inconclusive, LDHA inh -1, VP16 counter -3%, RORg inh 5%, IL-1B inflam inh 27 and TDP1 cell noCPT 18µM*.
For COc1cc2[nH]c(=O)n(CCC(=O)N3CCN(Cc4ccccc4)CC3)c(=O)c2cc1OC the results were TDP1 cell CPT -6%, LDHA inh -5, VP16 counter -17%, RORg inh -2%, IL-1B inflam inh 15 and TDP1 cell noCPT inconclusive.

Source: PubChem BioAssay
